Experimental findings from PubChem BioAssay (EPA / NIEHS) are described below.

The source made the active and inactive calls. The calls were made as follows: active = hit-call score of the fitted dose curve at least 0.9, where 1 is the maximum; inactive = score below 0.9.

This test in a line: ATG_Sox_CIS: Attagene CIS-FACTORIAL HepG2 Assay for human SRY-box transcription factor (SOX) (AID 2282960). To be noted: HepG2 Attagene cis-factorial SOX reporter, mRNA; actives raise or lower the signal. As to the method: ATG_CIS is a cell-based, multiplexed-readout assay that uses HepG2, a human liver cell line, with measurements taken at 24 hours after chemical dosing in a 24-well plate.ATG_Sox_CIS is one of 52 assay component(s) measured or calculated from the ATG_CIS assay. It is designed to make measurements of mRNA induction, a form of inducible reporter, as detected with fluorescence intensity signals by Reverse transcription polymerase chain reaction (RT-PCR) and Capillary electrophoresis technology.Data from the assay component ATG_Sox_CIS was analyzed into 1 assay endpoint. This assay endpoint, ATG_Sox_CIS, was analyzed with bidirectional fitting relative to DMSO as the negative control and baseline of activity. Using a type of inducible reporter, measures of mRNA for gain or loss-of-signal activity can be used to understand the reporter gene at the transcription factor-level as they relate to the gene SOX1. Furthermore, this assay endpoint can be referred to as a primary readout, because this assay has produced multiple assay endpoints where this one serves a reporter gene function. To generalize the intended target to other relatable targets, this assay endpoint is annotated to the dna binding intended target family, where the subfamily is HMG box protein.
Human liver HepG2 cells are transiently transfected with multiple reporter transcription units (MRTUs) in 6-well plates using FuGene 6 reagent (Roche; 3 ml FuGene/1 mg DNA). The MRTU constructs are regulated by a cis-regulating element (promoter). […] A major difference between the CIS and TRANS system is that in CIS activities of endogenous TFs are measured, whereas the TRANS assay evaluates changes in activities of exogenous, chimeric NR-Gal4 proteins. […] At the end of 24 hour incubation, total RNA was isolated using TriZol reagent (Invitrogen). The isolated RNA is then reverse-transcribed using oligo(dT) primer and Mo-MLV reverse transcriptase (Invitrogen) with DNAse I (Ambion) treatment for 30 min. The one-tenth of the produced cDNA was amplified by PCR using Taq DNA polymerase (Invitrogen) and two reporter sequence-specific primers. The PCR products were fluorescently labeled by primer extension with 6-arboxyfluorescein (6-FAM) 5'-labeled reporter sequence-specific primer (2 min at 95 C, 20 s at 68 C and 10 min at 72 C) and these products were digested with 5U of HpaI (New England Biolabs) for 2h at 37 C. The fragments were purified using Qiaquick PCR columns (Qiagen), analyzed on an ABI 3130xL genetic analyzer (Applied Biosystems) with peak positions identified by using a set of X-rhodamine (ROX)-labeled MapMarker1000 molecular weight standards (BioVentures). The raw capillary electrophoresis data was processed using Attagraph software (Attagene).
Turning to `Oc1c(Cl)cc(Cl)cc1Cl`, the compound was called inactive. The same measure, in the same setting: as for `BrCc1ccc(Br)cc1`, the entry is “inactive”; as for `O=C=Nc1ccc(Cl)cc1`, “inactive”.

As for `COC(=O)Nc1cccc(OC(=O)Nc2cccc(C)c2)c1`, the call was inactive. With `CC(C)C(C)(N)C#N` (stereo not given), the compound was classed as inactive. Regarding `Cc1cc(-c2cc(C)c(N)c(C)c2)cc(C)c1N`, the compound was classed as inactive. As to `Oc1ccc(Cc2ccc(O)cc2)cc1`, the result was inactive. On to `CC(C)(C)c1ccc(CCOc2ncnc3ccccc23)cc1`, for which the compound was classed as inactive. Consider `COc1ccc(N)cc1`, for which the outcome was inactive. Turning to `COC(F)(C(F)(F)C(F)(F)F)C(F)(C(F)(F)F)C(F)(F)F` (stereo not given), the compound was classed as inactive. Consider `CCCCOC(=O)COC(=O)c1ccccc1C(=O)OCCCC`, for which the compound was called inactive. `CC1CC(=O)O1` (stereo not given): the compound was classed as inactive. On the same count and under the same terms, the result for `CCCCCCCCCCCCOS(=O)(=O)O` reads “inactive”; that for `CS(=O)(=O)c1ccc(C(=O)C2C(=O)CCCC2=O)c(Cl)c1COCC(F)(F)F`, “inactive”. For `Cc1ccccc1OP(=O)(Oc1ccccc1C)Oc1ccccc1C`, the compound was called inactive. Regarding `O=c1nc(O)n(Cl)c(=O)n1Cl`, the result was inactive. Same read-out and setting: as for `O=C(Cl)OCCOCCOC(=O)Cl`, the entry is “inactive”; as for `O=C(CCl)NCO`, “inactive”; as for `O=C(O)COc1ccc(Cl)cc1`, “inactive”. Consider `CC(C)(C)c1cc([N+](=O)[O-])cc(C(C)(C)C)c1O`, for which the outcome was inactive. Consider `O=C(NC(=O)c1c(F)cccc1F)Nc1cc(Cl)c(Oc2ncc(C(F)(F)F)cc2Cl)c(Cl)c1`, for which the outcome was inactive. On the same count and under the same terms, the result for `Cc1cccc(C)c1NC(=O)CN1CCCC1=O` reads “inactive”; that for `CC(C)(COCC1CO1)COCC1CO1` (stereo not given), “inactive”. The same measure, in the same setting: the result for `Clc1cnc(Oc2ccc(Oc3ncc(Cl)cc3Cl)cc2)c(Cl)c1` reads “inactive”; that for `C=CCOC(N)=O`, “inactive”. Regarding `CCCCC(CC)COC(=O)Cl` (stereo not given), the compound was classed as inactive. Still for that read-out and setting: as for `C=CC(Cl)CCl` (stereo not given), the entry is “inactive”. Same read-out and setting: as for `CCOc1ccc(N)cc1`, the entry is “inactive”; as for `CCC(C)(C#N)N=NC(C)(C#N)CC` (stereo not given), “inactive”; as for `COc1ccc([N+](=O)[O-])cc1O`, “inactive”. With `CCCCOP(=O)(CCCC)OCCCC`, the call was inactive. For the compound `Cc1cc(C(F)(C(F)(F)F)C(F)(F)F)ccc1NC(=O)c1cccc(I)c1C(=O)NC(C)(C)CS(C)(=O)=O`, the compound was classed as inactive. Regarding `Nc1c(Oc2ccccc2)cc(O)c2c1C(=O)c1ccccc1C2=O`, the outcome was inactive. Same read-out and setting: the result for `CCCCS(=O)(=O)Cl` reads “inactive”; that for `C[C@@H]1O[C@@H](O[C@H]2C[C@@H](O)[C@]3(CO)[C@H]4[C@H](O)C[C@]5(C)[C@@H](C6=CC(=O)OC6)CC[C@]5(O)[C@@H]4CC[C@]3(O)C2)[C@H](O)[C@H](O)[C@H]1O`, “inactive”. Consider `CN(C)[C@@H]1C(=O)C(C(N)=O)=C(O)[C@@]2(O)C(=O)C3=C(O)c4c(O)ccc(Cl)c4[C@@](C)(O)[C@H]3C[C@@H]12`, for which the compound was called inactive. On to `Nc1cccnc1`, for which the compound was called inactive. The AC50 is the midpoint of the concentration-response curve, whichever way the signal moves. Regarding `CC(C)(C)c1ccccc1O`, the half-maximal activity concentration (AC50) is 100 µM (active).

As to `CC(C=O)Cc1ccc2c(c1)OCO2` (stereo not given), the result was inactive. With `OCCN(CCO)CCO`, the compound was called inactive.
